Measured values reported in PubChem BioAssay (NCI).
The panel holds about 83,000 compounds, 20% with a hit somewhere; the sample as a whole holds those more often.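 In brief: 96-well plates, 48 h treatment, single concentration, percent growth endpoint.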 The source made the active and inactive calls. How the source made its calls: active means growth percent below 10; inactive means the rest.

Experiments:
Assay in all cases: NCI-60 one-dose screen, 48 h (100 = growth as untreated, 0 = no growth, -100 = all killed)
Settings in all cases: 10 µM unless noted
[1] = test system: DU-145 prostate
[2] = test system: K-562 leukemia
[3] = test system: MALME-3M melanoma
[4] = test system: MDA-MB-231 breast
[5] = test system: RXF 393 renal
[6] = test system: SF-268 CNS
[7] = test system: SF-295 CNS
[8] = test system: SF-539 CNS
[9] = test system: UACC-257 melanoma
[10] = test system: M14 melanoma
[11] = test system: HCT-15 colon
[12] = test system: HT29 colon
[13] = test system: SNB-75 CNS
[14] = test system: SNB-19 CNS
[15] = test system: U251 CNS
[16] = test system: PC-3 prostate
[17] = test system: SK-MEL-5 melanoma
[18] = test system: UACC-62 melanoma
[19] = test system: LOX IMVI melanoma
[20] = test system: SK-MEL-28 melanoma

Measured: growth

COc1ccc(S(=O)(=O)N(C)c2oc(-c3ccc(Cl)cc3)nc2C#N)cc1
inactive: [1] 97.9% | [2] 20.3% | [3] 68.9% | [4] 87% | [5] 80.1% | [6] 82.7% | [7] 91.9% | [8] 82.9% | [9] 86.7% | [10] 53.8% | [11] 44.3% | [12] 65.9% | [13] 65.1% | [14] 81% | [15] 81.1% | [16] 87.4% | [17] 86.1% | [18] 59.1% | [19] 71.9% | [20] 84.4%

O=C(Nc1ccc(Cl)cc1)C1=NCCCCN1
inactive: [1] 84.1% | [2] 42.3% | [3] 96.7% | [4] 97.9% | [5] 106% | [6] 77.7% | [7] 93.4% | [8] 95.8% | [9] 99.7% | [10] 75.7% | [11] 55.4% | [12] 89.6% | [13] 95.6% | [14] 101% | [15] 90.9% | [16] 73% | [17] 93.6% | [18] 45.1% | [19] 30.5% | [20] 111%

O=[N+]([O-])c1ccc(Oc2cccc3c(Oc4ccc([N+](=O)[O-])cc4[N+](=O)[O-])cccc23)c([N+](=O)[O-])c1
inactive: [1] 107% | [2] 95.1% | [3] 105% | [4] 63.7% | [5] 96.4% | [6] 85% | [7] 99.9% | [8] 96.3% | [9] 91.6% | [10] 93.3% | [11] 100% | [12] 97% | [13] 81.6% | [14] 84.7% | [15] 87% | [16] 79.7% | [17] 86.7% | [18] 76.5% | [19] 78.4% | [20] 110%

COc1c(O[C@@H]2OC(CO)[C@H](O)[C@H](O)C2O)cc2oc3cc(O)c(CC=C(C)C)c(O)c3c(=O)c2c1CC=C(C)C (stereo not given in full)
inactive: [1] 104% | [2] 68.5% | [3] 104% | [4] 68.5% | [5] 110% | [6] 92.1% | [7] 93.2% | [8] 107% | [9] 91.3% | [10] 86.2% | [11] 97.9% | [12] 93.6% | [13] 93.9% | [14] 96.1% | [15] 77.9% | [16] 73.8% | [17] 97.8% | [18] 83.8% | [19] 85.2% | [20] 106%

CCOC(=O)c1cc(C(=O)c2cc(OC)cc(OC)c2)n2ccccc12
inactive: [1] 53.8% | [2] 15.8% | [3] 31.8% | [4] 55.8% | [5] 49.6% | [6] 46.8% | [7] 26.1% | [8] 44.8% | [9] 43.9% | [11] 25.6% | [12] 10.1% | [13] 20.5% | [14] 41.7% | [15] 38.6% | [16] 40.4% | [17] 27.4% | [18] 30.9% | [19] 38.1% | [20] 67.3%
active: [10] 3.55%

O=C(/C=C\c1ccc(O)c(O)c1)c1ccccc1O
inactive: [1] 94.4% | [2] 73.4% | [3] 97.4% | [4] 69.3% | [5] 42.8% | [6] 69.5% | [7] 99.7% | [8] 59.3% | [9] 86.1% | [10] 93.5% | [11] 46% | [12] 90.8% | [13] 76.9% | [14] 81.4% | [15] 69% | [16] 76.7% | [17] 77.2% | [18] 72.6% | [19] 75.1% | [20] 94.9%

O=C(Nc1ncc(Cc2ccc(Cl)cc2)s1)C1=NCCCCN1
inactive: [1] 105% | [2] 95.4% | [3] 102% | [4] 110% | [5] 119% | [6] 103% | [7] 102% | [8] 102% | [9] 108% | [10] 104% | [11] 98.9% | [12] 102% | [13] 102% | [14] 106% | [15] 106% | [16] 101% | [17] 99.8% | [18] 97.7% | [19] 98.7% | [20] 108%

Cc1nn(-c2ccccc2)c(Oc2ccccc2)c1/C=N/NC(=O)Cn1c(=O)sc2ccccc21
active: [17] -47.7%
inactive: [1] 76.1% | [2] 25.2% | [3] 52.7% | [4] 53.6% | [5] 70.6% | [6] 55% | [7] 45.3% | [8] 71.4% | [9] 66.1% | [10] 56.2% | [11] 56.7% | [12] 46.8% | [13] 48.6% | [14] 61.1% | [15] 51.3% | [16] 44.5% | [18] 52.1% | [19] 48.7% | [20] 87.5%

N#CC1=C(N)Oc2c(ccc3cccnc23)C1c1ccccc1 (stereo not given)
inactive: [1] 17.6% | [2] 17.2% | [3] 47.9% | [4] 48.6% | [6] 45.2% | [7] 18.1% | [9] 74.4% | [10] 20% | [11] 28% | [12] 12.6% | [14] 52.7% | [15] 23.1% | [16] 22.8% | [18] 47.2% | [19] 33.7% | [20] 49.4%
active: [5] 4.49% | [8] -39.6% | [13] -6.14% | [17] 6.58%

Fc1ccc(/C=C/c2cc(/C=C/c3ccc(F)cc3)n(-c3cc(F)cc(F)c3)n2)cc1
inactive: [1] 99.9% | [2] 66.4% | [3] 98.1% | [4] 101% | [5] 112% | [6] 102% | [7] 93.5% | [8] 103% | [9] 106% | [10] 87.7% | [11] 103% | [12] 78.7% | [13] 91% | [14] 105% | [15] 117% | [16] 76.4% | [17] 100% | [18] 85.7% | [19] 102% | [20] 101%

CN(C)C(=O)OCc1ccc2c(Cl)cc(Cl)c(O)c2n1
inactive: [1] 39.7% | [2] 20% | [3] 46% | [4] 54.6% | [5] 67.6% | [6] 25.8% | [7] 34.5% | [8] 26.1% | [9] 48.5% | [10] 12.6% | [11] 22.8% | [12] 94% | [13] 48% | [14] 29.7% | [15] 18.5% | [16] 46.4% | [17] 27.4% | [19] 15.9% | [20] 42.2%
active: [18] -4.4%

CC1(C)C2=C(C(=O)N1Cc1ccccc1)C(c1ccco1)N(C(=O)C1CCC1)CCN2 (stereo not given)
inactive: [1] 110% | [2] 110% | [3] 105% | [4] 95.5% | [5] 136% | [6] 96.5% | [7] 108% | [8] 101% | [9] 95.6% | [10] 103% | [11] 109% | [12] 106% | [13] 83.7% | [14] 98.9% | [15] 100% | [16] 95.2% | [17] 105% | [18] 91.7% | [19] 96.8% | [20] 115%

CCOC(=O)CC1C(CNC(=O)NC)OC(n2cnc3c(NC(=O)Nc4ccccc4)ncnc32)C1O[Si](C)(C)C(C)(C)C (stereo not given)
inactive: [1] 63.3% | [2] 58.7% | [3] 55.3% | [4] 50.8% | [6] 58.6% | [7] 16% | [8] 52.6% | [9] 87.5% | [10] 67.3% | [11] 55.7% | [12] 27% | [13] 63.4% | [14] 93.9% | [15] 34% | [16] 47% | [17] 58.3% | [18] 80.4% | [19] 50.5% | [20] 83.9%
active: [5] -45.2%

COC(=O)[C@@H](Cc1c[nH]c2ccccc12)NC[C@@H](O)CN1C(=O)/C(=C\c2cc(OC)c(OC)c(OC)c2)c2ccccc21
inactive: [1] 75.1% | [2] 36% | [3] 84.8% | [4] 82.5% | [5] 72% | [6] 70.6% | [7] 69.4% | [8] 93.3% | [9] 62.2% | [10] 64.6% | [11] 53.9% | [12] 40.9% | [13] 58.3% | [14] 66.2% | [15] 55.6% | [16] 46.2% | [17] 59.8% | [18] 49.8% | [19] 50.9% | [20] 85.5%

CC(=O)OCC(=O)O[C@@H]1C[C@]2(C(C)C)O[C@@]1(C)[C@@H]1CC[C@@H](C)[C@H]1[C@@H]2OC(=O)/C=C/c1ccccc1
active: [5] -2.3%
inactive: [1] 101% | [2] 67.5% | [3] 101% | [4] 82.9% | [6] 51.5% | [7] 88.8% | [8] 92.4% | [9] 92.5% | [10] 97.2% | [11] 81.4% | [12] 82.3% | [13] 62.3% | [14] 86.6% | [15] 74.7% | [16] 58.6% | [17] 74.4% | [18] 81% | [19] 90.2% | [20] 102%
